Shown are actives, neighbours in structure and some others; about 3.5% of the full set was active somewhere.
BoNT F protease: blocks Botulinum neurotoxin F light chain protease; Multiplex microsphere protease cleavage assay, flow cytometry; inhibition, % at 10 µM; 0.22% of 360,000 active; AID 588497; in the data active = inhibition above about 35%, passing the limit was not always enough; inconclusive = no clear call, values can overlap the other calls
Autofluor counter: counter-screen for toxin protease inhibitors: compound fluorescence; fluorescence intensity (test concentration not listed); AID 624483; 3.1% of 360,000 active; compound autofluorescence counterscreen, microsphere flow cytometry; active compounds read high; in the data active = fluorescence intensity above about 16000; inconclusive = no clear call, values can overlap the other calls
BoNT A protease: BoNT A light chain protease inhibition; multiplex microsphere protease substrate cleavage, flow cytometry; inhibition, % at 10 µM; 0.17% of 360,000 active; AID 588499
Anthrax LF prot: blocks Bacillus anthracis lethal factor protease. inhibition, % at 10 µM. 0.12% of 360,000 active. multiplex microsphere protease cleavage assay, LF
Target sequence (P15917 whole entry, looked up): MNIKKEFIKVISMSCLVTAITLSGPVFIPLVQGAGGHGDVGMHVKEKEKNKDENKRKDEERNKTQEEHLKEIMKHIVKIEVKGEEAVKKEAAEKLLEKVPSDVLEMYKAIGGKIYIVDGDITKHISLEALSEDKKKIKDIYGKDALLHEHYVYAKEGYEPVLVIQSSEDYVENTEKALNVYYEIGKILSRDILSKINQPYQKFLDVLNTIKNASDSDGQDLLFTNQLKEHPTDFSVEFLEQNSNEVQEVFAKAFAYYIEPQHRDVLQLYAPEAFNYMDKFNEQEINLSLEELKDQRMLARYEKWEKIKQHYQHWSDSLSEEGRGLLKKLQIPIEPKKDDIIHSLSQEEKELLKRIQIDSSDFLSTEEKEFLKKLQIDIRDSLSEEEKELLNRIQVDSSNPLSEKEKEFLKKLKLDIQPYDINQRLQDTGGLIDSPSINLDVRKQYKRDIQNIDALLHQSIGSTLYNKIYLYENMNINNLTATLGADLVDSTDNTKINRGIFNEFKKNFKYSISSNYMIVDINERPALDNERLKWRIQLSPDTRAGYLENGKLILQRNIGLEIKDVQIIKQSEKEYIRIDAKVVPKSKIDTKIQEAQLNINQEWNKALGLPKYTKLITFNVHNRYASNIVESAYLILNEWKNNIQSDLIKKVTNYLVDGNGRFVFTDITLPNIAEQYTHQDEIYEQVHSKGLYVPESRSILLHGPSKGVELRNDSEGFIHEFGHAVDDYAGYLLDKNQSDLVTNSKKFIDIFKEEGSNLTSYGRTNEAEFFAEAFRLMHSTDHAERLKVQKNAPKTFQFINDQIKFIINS
BoNT-A LC CP1: blocks botulinum neurotoxin A light chain protease; 3% of 720 active; shares compounds with BoNT F protease; inhibition, % at 10 µM; multiplex microsphere protease assay, flow cytometry; in the data active = inhibition above about 32%
BoNT-F LC CP1: BoNT/F light chain protease inhibition; shares compounds with BoNT F protease; multiplex microsphere protease cleavage assay, flow cytometry; inhibition, % at 10 µM; 720 tested, under 10 active; AID 602140; call rule not given here
LF protease CP1: blocks anthrax lethal factor protease. 720 tested, under 10 active. multiplex microsphere protease cleavage assay, LF. shares compounds with BoNT F protease. inhibition, % at 10 µM; call rule not given here
Large screens that a line does not name were inactive (follow-up assays come after a bar, where shown). Cut-off read from the data, not from the text of the source, unless noted: active = inhibition above about 30%; inconclusive = no clear call, values can overlap the other calls; inactive = below that.

COCc1cc(C)nc(Nc2ccccc2OC)c1C#N	Anthrax LF prot 32 | BoNT-A LC CP1 inactive | BoNT-F LC CP1 inactive | LF protease CP1 inactive
Cc1ccccc1-n1c(SCC(=O)N2CCCCC2)nc(O)cc1=O	none
CC(C)c1ccc(S(=O)(=O)c2cnc(=S)[nH]c2N)cc1	BoNT F protease 37 | BoNT-A LC CP1 inactive | BoNT-F LC CP1 inactive | LF protease CP1 inactive
Cc1ccc2nc(N3CCN(S(=O)(=O)c4ccc5c(c4)OCCO5)CC3)c(C#N)cc2c1	none
Cc1ccc(-n2c(C)cn(C(=O)c3ccccc3)c2=S)cc1	none
CCNc1ccc(S(=O)(=O)N(C)C)cc1NCC(=O)Nc1ccccc1Br	BoNT F protease 41 | BoNT-A LC CP1 inactive | BoNT-F LC CP1 inactive | LF protease CP1 inactive
CC(C)C[C@H]1CN(CCCC[C@@H]2CNC(=O)C(=O)N2CCc2ccccc2)C(=O)C(=O)N1CCC1CCCCC1	none
CCn1c(SCC(=O)Nc2ccc(C)cc2)nc(O)cc1=O	BoNT F protease 42 | BoNT-A LC CP1 inactive | BoNT-F LC CP1 inactive | LF protease CP1 inactive
O=C(CSc1nc2cc(Cl)ccc2c(=O)n1Cc1ccco1)Nc1ccc(S(=O)(=O)N2CCOCC2)cc1	none
CCc1ccc(-c2cc(C(F)(F)F)n3nc(C(=O)Nc4cnn(Cc5ccc(C)cc5)c4)cc3n2)s1	none | BoNT-A LC CP1 inactive | BoNT-F LC CP1 inactive | LF protease CP1 inactive
COc1ccc(NC(=O)CSc2nnc(C3CCCCC3)n2N)cc1	BoNT F protease inconclusive
COc1ccc(CCNC(=O)CCSCc2ccccc2F)cc1OC	BoNT F protease 48 | BoNT-A LC CP1 inactive | BoNT-F LC CP1 inactive | LF protease CP1 inactive
COC(=O)c1ccc(C2SCC(=O)N2Cc2ccccc2)cc1 (stereo unspecified)	none
O=C(CCCc1nc2ccccc2s1)NCc1ccc(F)cc1	BoNT F protease 40 | BoNT-A LC CP1 inactive | BoNT-F LC CP1 inactive | LF protease CP1 inactive
COc1ccc(-n2c(C)nnc2SCC(=O)N2CCOCC2)cc1	BoNT F protease 47 | BoNT-A LC CP1 inactive | BoNT-F LC CP1 inactive | LF protease CP1 inactive
O=C(Nc1ccccc1F)c1ccco1	none
Cc1ccc(S(=O)(=O)N2CCCN(c3nc4cc(C)ccc4cc3C#N)CC2)cc1	BoNT A protease 40 | BoNT-A LC CP1 inactive | BoNT-F LC CP1 inactive | LF protease CP1 inactive
Cc1nc2ccccc2c(=O)n1-c1nccs1	none
O=C(O)c1ccc2c(c1)NC(=O)C(N1CCCC1)S2 (stereo unspecified)	none
COc1ccccc1-c1nc2cc3ccccc3cc2nc1-c1ccccc1	BoNT A protease 48 | BoNT-A LC CP1 inactive | BoNT-F LC CP1 inactive | LF protease CP1 inactive
O=C1CN(C(=O)C2CC2)c2ccccc2N1	BoNT F protease 37 | BoNT-A LC CP1 inactive | BoNT-F LC CP1 inactive | LF protease CP1 inactive
COC(=O)c1cc(=O)nc2sc(-c3ccc(F)cc3)nn12	none
C[C@H](CO)N1C[C@H](C)[C@@H](CN(C)CC2CC2)OCc2cnnn2CCCC1=O	none
CN(c1ccccc1)S(=O)(=O)c1cccc(NC(=O)Cn2cnc3ccccc3c2=O)c1	BoNT F protease inconclusive
COC(=O)[C@H]1C[C@H](OC(=O)Nc2cccs2)[C@@]2(O)CN(S(=O)(=O)c3ccc(C)cc3)CC2[C@H]1C(=O)OC (stereo partly specified)	none
CC(=O)c1cc(NC(=O)c2cccc(C(F)(F)F)c2)c(=O)oc1C	none
CCCCNC(=O)CCCCn1c(=S)[nH]c2c([nH]c3ccc(OC)cc32)c1=O	none
Clc1ccccc1-c1nnc2n1CCCCC2	Anthrax LF prot 37 | BoNT-A LC CP1 inactive | BoNT-F LC CP1 inactive | LF protease CP1 inactive
COCCNc1nc(NCCCN2CCCC2=O)c2sccc2n1	none
CCC(C)NC(=O)c1c(N)n(Cc2ccc3c(c2)OCO3)c2nc3ccccc3nc12 (stereo unspecified)	BoNT A protease 30 | BoNT-A LC CP1 inactive | BoNT-F LC CP1 inactive | LF protease CP1 inactive
O=C(NC1CCCCCC1)C1CCCN(c2ncccn2)C1 (stereo unspecified)	BoNT A protease 79 | BoNT-A LC CP1 inactive | BoNT-F LC CP1 inactive | LF protease CP1 inactive
Cc1ccc2ncc(NC(=O)c3ccc(F)cc3)c(=O)n2c1	none
CC(=O)c1ccc(OCCCC(=O)N(CCC2=CCCCC2)c2c(N)n(Cc3ccccc3)c(=O)[nH]c2=O)cc1	none
O=C(Nc1ccc(F)cc1)Nc1cccc(Br)c1	BoNT F protease inconclusive, Anthrax LF prot 32 | BoNT-A LC CP1 inactive | BoNT-F LC CP1 inactive | LF protease CP1 inactive
COc1ccccc1CCNC(=O)C1CC(=O)N(c2ccccc2F)C1 (stereo unspecified)	none
Clc1ccc(-c2ccc(CNCc3ccccn3)o2)cc1	none
OC[C@@H]1CN(Cc2cccs2)C[C@H](n2cnc3c(N4CCCC4)ncnc32)O1	none
CCn1c(C)c(C(C)=O)c(N2CCN(c3ccccc3)CC2)nc1=S	BoNT A protease 46 | BoNT-A LC CP1 inactive | BoNT-F LC CP1 inactive | LF protease CP1 inactive
N#Cc1ccccc1NC(=O)CN1CCN(Cc2ccccc2)CC1	BoNT F protease 46 | BoNT-A LC CP1 inactive | BoNT-F LC CP1 inactive | LF protease CP1 inactive
O=C(CN1CCOCC1)NCCc1ccccc1	Anthrax LF prot 31 | BoNT-A LC CP1 inactive | BoNT-F LC CP1 inactive | LF protease CP1 inactive
CN(C(=O)COc1ccccc1)c1nc(-c2ccc(F)cc2)cs1	none
Cc1cc(NC(=O)CSc2nnc3ccc(-c4ccccc4)nn23)no1	none
Cc1ccc(NC(=O)CN(C)C(=O)c2ccccc2OCc2c(C)noc2C)cc1	BoNT F protease inconclusive, Autofluor counter inconclusive, BoNT A protease 89, Anthrax LF prot inconclusive | BoNT-A LC CP1 inactive | BoNT-F LC CP1 inactive | LF protease CP1 inactive
Nc1c(S(=O)(=O)c2ccccc2)cnc2c(-c3ccc(F)cc3)cnn12	none
COC(=O)CSc1nc2c(c(-c3ccco3)c1C#N)CCCC2	none
CSc1ccc(OC2(C)CCN(Cc3ccc(-c4ccccn4)cc3)C2)cc1 (stereo unspecified)	none
Cc1ccc(-n2c(SCC(N)=O)nnc2-c2cnccn2)cc1	BoNT F protease inconclusive, Anthrax LF prot 36 | BoNT-A LC CP1 inactive | BoNT-F LC CP1 inactive | LF protease CP1 inactive
CCN(CC)S(=O)(=O)c1ccc(N2CCCCC2)c(NC(=O)/C=C/c2ccc(OC)c(OC)c2)c1	none
Cc1ccccc1Cn1cc(NC(=O)c2cc3nc(-c4ccco4)cc(C(F)(F)F)n3n2)cn1	none | BoNT-A LC CP1 inactive | BoNT-F LC CP1 inactive | LF protease CP1 inactive

Compound activity deposited in PubChem BioAssay by NMMLSC.
